“And” between values parts separate entries of the source, which are not always exact repeats. Equal values may be shown once. The source holds several records for some structures; these can differ, active in one and inactive in another. The source made the active and inactive calls. How the source made its calls: active means hit-call score of the fitted dose curve at least 0.9, where 1 is the maximum; inactive means score below 0.9.
The molecules below were run on Macrophage colony-stimulating factor (MCSF), CSF1 (gene 1435) (assay: BSK_hDFCGF_MCSF: BioMAP Diversity Plus: hDFCGF Assay for Macrophage colony-stimulating factor (MCSF) Biomarker Activity (AID 2283060)). Conditions: primary human foreskin fibroblasts; actives raise or lower the signal.
Procedure: BSK_hDFCGF is a cell-based, multiplexed-readout assay that uses foreskin fibroblast, a human skin primary cell, with measurements taken at 24 hours after chemical dosing in a 96-well plate.BSK_hDFCGF_MCSF is an assay component measured in the BSK_hDFCGF assay. It measures M-CSF antibody related to regulation of gene expression using ELISA technology.Data from the assay component BSK_hDFCGF_MCSF was analyzed into 1 assay endpoint. This assay endpoint, BSK_hDFCGF_MCSF, was analyzed with bidirectional fitting relative to DMSO as the negative control and baseline of activity. Using a type of binding reporter, gain or loss-of-signal activity can be used to understand changes in the signaling as they relate to the gene CSF1. Furthermore, this assay endpoint can be referred to as a primary readout, because this assay has produced multiple assay endpoints where this one serves a signaling function. To generalize the intended target to other relatable targets, this assay endpoint is annotated to the cytokine intended target family, where the subfamily is colony stimulating factor.
The levels of cell surface (or secreted, indicated by the prefix "s") biomarker endpoints were measured by ELISA. Overt cytotoxicity to cells in confluent adherent cultures (all systems other than the BT system) was assessed by measuring total protein levels using sulforhodamine B (SRB) staining in parallel cultures at the time of biomarker measurements, indicated as SRB endpoints. For proliferation assays for adherent cell types, individual cell types are cultured at sub-confluence and relative cell numbers quantified by SRB staining at time points optimized for each system (48 h: 3C and CASM3C systems; 72 h: BT and HDF3CGF systems; 96 h: SAg system). SRB was performed by staining cells with 0.1% SRB after fixation with 10% TCA and reading wells at 560 nm.Viability and proliferation of PBMC (T cells) was quantified by Alamar Blue reduction for the SAg and BT systems. For PBMC viability (referred to as PBMC Cytotoxicity within the assay endpoint names), cells were plated (75,000/well in a 96-well plate) and then chemical samples added for 1 h before addition of activators, SEB and TSST-1 (20 ng/mL final concentration each). Cells were incubated for 90 h. Then, Alamar Blue (20 uL/well) (Invitrogen, Cat DAL1100) was added for 6 h, and the plates were read with a fluorescence microplate reader at 546/580 nm (excitation/emission). For PBMC proliferation, cells were plated and activated as above but incubated for only 16 h prior to addition of Alamar Blue. Plates were read after 6 h.

Which outcome does the source give for `Nc1ccc(-c2ccc(N)cc2)cc1` here?
The outcome was “inactive”.

For `CCSC(=O)N(CC)C1CCCCC1`, which outcome is on record?
Its outcome is “inactive”.

With `CC(C)(c1ccccc1)c1ccc(O)cc1` as the molecule, how does the AC50 read?
The AC50 was 30.7 µM (active).

`Oc1ccc(C(c2ccc(O)cc2)(C(F)(F)F)C(F)(F)F)cc1` was tested. Which AC50 did it give?
The AC50 was 14.8 µM (active).

For `O=C(O)C(F)(F)C(F)(F)C(F)(F)C(F)(F)C(F)(F)C(F)(F)C(F)(F)C(F)(F)F`, which outcome is on record?
Its outcome is “inactive”.

`c1ccc(-c2ccccc2)cc1` was tested. Which outcome did it give?
Its outcome is “inactive”.

`CO/C=C(/C(=O)OC)c1ccccc1COc1cccc(C(F)(F)F)n1` was tested. Which AC50 did it give?
The AC50 was 7.27 µM (active).

With `CC#Cc1cc(C)nc(Nc2ccccc2)n1` as the molecule, how does the outcome read?
The outcome was “inactive”.

With `ClC1=C(Cl)[C@]2(Cl)[C@@H]3[C@@H](Cl)[C@H]4O[C@H]4[C@@H]3C1(Cl)C2(Cl)Cl` as the molecule, how does the outcome read?
The outcome was “inactive”.

How did the outcome turn out when `N#Cc1ccc(N(CC(N)=O)CC(F)(F)F)cc1C(F)(F)F` was run?
Its outcome is “inactive”.

Which outcome does the source give for `C1CC2OC2CC1C1CO1` (stereo not given) here?
Its outcome is “inactive”.

With `Cc1cccc(C)c1N` as the molecule, how does the outcome read?
The outcome was “inactive”.

Which outcome does the source give for `Sc1ccccc1` here?
The outcome was “inactive”.

`C[C@]12CCC(=O)C=C1CC[C@@H]1[C@@H]2CC[C@]2(C)C(=O)CC[C@@H]12` was tested. Which outcome did it give?
Its outcome is “inactive”.

With `CC(c1ccc(O)cc1)(c1ccc(O)cc1)c1ccc(O)cc1` as the molecule, how does the AC50 read?
The AC50 was 16.5 µM (active).

With `CCC(C)(c1ccc(O)cc1)c1ccc(O)cc1` as the molecule, how does the outcome read?
The outcome was “inactive”.

Which outcome does the source give for `CN(C)c1nc(=O)n(C2CCCCC2)c(=O)n1C` here?
The outcome was “inactive”.

How did the outcome turn out when `ClC1=C(Cl)[C@]2(Cl)[C@@H]3[C@@H]4C[C@@H]([C@H]5O[C@@H]45)[C@@H]3[C@@]1(Cl)C2(Cl)Cl` was run?
The outcome was “inactive”.

Which results are given for `Oc1c(Cl)c(Cl)c(Cl)c(Cl)c1Cl`?
AC50: 6.44 µM (active); outcome: inactive

How did the outcome turn out when `C[C@]12CCC(=O)C=C1CC[C@@H]1[C@@H]2CC[C@@]2(C)[C@H]1CC[C@]2(C)O` was run?
The outcome was “inactive”.

Which outcome does the source give for `O=C(NC(=O)c1cc(F)c(F)cc1Cl)Nc1cc(F)ccc1N1CCC(C(=O)O)CC1` here?
Its outcome is “inactive”.

Which outcome does the source give for `O=C(O)C(F)(F)C(F)(F)C(F)(F)C(F)(F)C(F)(F)F` here?
The outcome was “inactive”.

`CCC(C)(CC)c1cc(NC(=O)c2c(OC)cccc2OC)on1` was tested. Which outcome did it give?
Its outcome is “inactive”.

With `O=C(O)C(F)(F)C(F)(F)C(F)(F)C(F)(F)C(F)(F)C(F)(F)C(F)(F)C(F)(F)C(F)(F)F` as the molecule, how does the AC50 read?
Its AC50 is 30.4 µM (active) and 21.9 µM (active) and 21.6 µM (active).

For `ClC1=C(Cl)[C@]2(Cl)[C@@H]3[C@H]4C[C@H]([C@@H]5O[C@H]45)[C@@H]3[C@@]1(Cl)C2(Cl)Cl`, which outcome is on record?
Its outcome is “inactive”.

For `Clc1ccc(C(Cl)(Cl)Cl)cc1`, which outcome is on record?
The outcome was “inactive”.

For `O=S(=O)(O)C(F)(F)C(F)(F)C(F)(F)C(F)(F)C(F)(F)C(F)(F)F`, which outcome is on record?
Its outcome is “inactive”.

For `NS(=O)(=O)C(F)(F)C(F)(F)C(F)(F)C(F)(F)C(F)(F)C(F)(F)C(F)(F)C(F)(F)F`, which AC50 is on record?
Its AC50 is 14.8 µM (active) and 8.52 µM (active) and 8.29 µM (active).

For `CC(C)(O)C(=O)Nc1ccc([N+](=O)[O-])c(C(F)(F)F)c1`, which outcome is on record?
The outcome was “inactive”.

For `Clc1ccc(C(c2ccccc2Cl)C(Cl)(Cl)Cl)cc1` (stereo not given), which AC50 is on record?
Its AC50 is 8.37 µM (active).

`CN(C)CCO` was tested. Which outcome did it give?
The outcome was “inactive”.

Which outcome does the source give for `CC(C)C(=O)OCC(C)(C)C(OC(=O)C(C)C)C(C)C` (stereo not given) here?
The outcome was “inactive”.

How did the outcome turn out when `O=S(=O)(O)C(F)(F)C(F)(F)C(F)(F)C(F)(F)F` was run?
The outcome was “inactive”.

For `Nn1cnnc1`, which outcome is on record?
Its outcome is “inactive”.

How did the AC50 turn out when `CCC(=O)O[C@H]1CC[C@H]2[C@@H]3CCC4=CC(=O)CC[C@]4(C)[C@H]3CC[C@]12C` was run?
Its AC50 is 31.3 µM (active).

`Cc1cc2c3c(c1)C(c1ccccc1)=N[C@@H](NC(=O)c1ccncc1)C(=O)N3CC2` was tested. Which outcome did it give?
Its outcome is “inactive”.

With `Cc1cccc([N+](=O)[O-])c1` as the molecule, how does the outcome read?
Its outcome is “inactive”.

`Cc1cc(-c2ccc(N)c(C)c2)ccc1N` was tested. Which outcome did it give?
The outcome was “inactive”.

Which outcome does the source give for `Cc1cc(O)ccc1Cl` here?
The outcome was “inactive”.
